Drawing on paper PMC7862700, “An all-to-all approach to the identification of sequence-specific readers for epigenetic DNA modifications on cytosine”, this text covers binding signal for one sequence.

Common to all, as to test: DAPPL (digital affinity profiling via proximity ligation, sequencing); 10 mM Tris-HCl pH 7.5, 50 mM NaCl, 1 mM DTT, 4% glycerol, room temperature, 30 min; GST-TFs on glutathione beads, 16-mer random dsDNA library, 0.1% formaldehyde crosslink after washing; high values mean tight binding
Common to all, as to details: protein: recombinant; tags: N-terminal GST; dsDNA, one strand shown

The target of one assay is T1, FLI1 (Homo sapiens, UniProt Q01543 1-452).
T1 sequence: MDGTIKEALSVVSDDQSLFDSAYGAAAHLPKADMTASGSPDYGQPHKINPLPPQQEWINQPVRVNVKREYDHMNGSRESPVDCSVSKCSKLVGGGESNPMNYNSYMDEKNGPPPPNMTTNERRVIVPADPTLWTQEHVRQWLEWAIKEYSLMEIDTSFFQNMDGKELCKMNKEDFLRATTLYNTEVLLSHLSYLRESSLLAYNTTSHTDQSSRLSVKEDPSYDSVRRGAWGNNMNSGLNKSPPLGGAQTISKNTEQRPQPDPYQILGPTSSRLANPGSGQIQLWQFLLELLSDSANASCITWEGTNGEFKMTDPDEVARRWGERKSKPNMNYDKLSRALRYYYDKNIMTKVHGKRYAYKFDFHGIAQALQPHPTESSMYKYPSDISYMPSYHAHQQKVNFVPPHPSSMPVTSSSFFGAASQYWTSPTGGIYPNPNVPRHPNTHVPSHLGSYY
The method, boiled down: (§1)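 Beads coated with glutathione captured GST-fused human transcription factors that had been expressed in yeast, and the factors were then given DNA barcodes and pooled with a tag-only sample. The pools were incubated with 200 nmole of a random double-stranded 16-mer DNA library in Tris/NaCl/DTT/glycerol buffer for 30 min at room temperature, washed, crosslinked with 0.1% formaldehyde and proximity-ligated with BsaI/T4 ligase at 37 °C for 1 h. PCR amplification and Illumina NextSeq500 sequencing came last. Binding signal is each hexamer's read frequency for a factor divided by its frequency for the tag-only sample.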

In another assay the target is T2, GABPA (Homo sapiens, UniProt Q06546 1-454).
T2 sequence: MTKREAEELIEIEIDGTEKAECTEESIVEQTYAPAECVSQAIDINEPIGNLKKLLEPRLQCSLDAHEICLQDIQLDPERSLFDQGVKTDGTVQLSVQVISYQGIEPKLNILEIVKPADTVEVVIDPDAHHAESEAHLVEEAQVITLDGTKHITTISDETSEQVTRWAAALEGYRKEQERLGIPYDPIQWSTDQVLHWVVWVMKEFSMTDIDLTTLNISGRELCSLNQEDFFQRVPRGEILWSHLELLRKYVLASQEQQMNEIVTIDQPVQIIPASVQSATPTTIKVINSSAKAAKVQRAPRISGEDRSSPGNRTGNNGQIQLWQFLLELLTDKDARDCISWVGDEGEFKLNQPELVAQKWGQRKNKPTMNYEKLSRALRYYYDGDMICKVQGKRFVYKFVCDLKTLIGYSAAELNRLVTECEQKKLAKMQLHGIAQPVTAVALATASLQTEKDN
The procedure, abridged:
as §1

Another assay addresses T3, ERG (Homo sapiens, UniProt P11308 1-479).
T3 sequence: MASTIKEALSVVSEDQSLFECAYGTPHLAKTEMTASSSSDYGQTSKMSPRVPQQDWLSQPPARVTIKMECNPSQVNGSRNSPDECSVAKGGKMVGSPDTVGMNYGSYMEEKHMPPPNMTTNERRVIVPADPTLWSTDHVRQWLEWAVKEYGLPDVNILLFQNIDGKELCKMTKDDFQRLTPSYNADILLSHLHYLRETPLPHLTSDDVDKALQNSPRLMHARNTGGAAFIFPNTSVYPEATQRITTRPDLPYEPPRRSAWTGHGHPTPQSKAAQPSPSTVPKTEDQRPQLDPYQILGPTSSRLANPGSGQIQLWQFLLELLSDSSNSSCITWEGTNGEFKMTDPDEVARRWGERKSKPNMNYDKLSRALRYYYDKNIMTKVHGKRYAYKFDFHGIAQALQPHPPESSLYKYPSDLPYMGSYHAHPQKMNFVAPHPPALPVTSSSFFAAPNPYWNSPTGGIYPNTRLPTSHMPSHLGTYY
The procedure, abridged:
as §1

The next assay addresses T4, EHF (Homo sapiens, UniProt Q9NZC4 1-300).
T4 sequence: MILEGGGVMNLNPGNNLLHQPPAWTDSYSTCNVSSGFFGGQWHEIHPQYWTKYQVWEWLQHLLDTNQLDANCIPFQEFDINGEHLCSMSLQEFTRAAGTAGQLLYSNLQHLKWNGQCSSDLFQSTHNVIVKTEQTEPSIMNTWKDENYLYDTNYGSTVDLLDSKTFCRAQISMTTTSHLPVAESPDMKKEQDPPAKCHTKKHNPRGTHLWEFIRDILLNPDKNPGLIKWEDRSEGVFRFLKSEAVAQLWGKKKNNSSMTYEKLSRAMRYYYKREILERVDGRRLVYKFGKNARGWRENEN
The procedure, abridged: as §1

A further assay has as its target SPI1 (Homo sapiens, UniProt P17947 1-270). The method, boiled down: as §1
The next assay concerns the target SPIB (Homo sapiens, UniProt Q01892 1-262). The method, boiled down: as §1
The target in another assay is T5, FEV (Homo sapiens, UniProt Q99581 1-238).
T5 sequence: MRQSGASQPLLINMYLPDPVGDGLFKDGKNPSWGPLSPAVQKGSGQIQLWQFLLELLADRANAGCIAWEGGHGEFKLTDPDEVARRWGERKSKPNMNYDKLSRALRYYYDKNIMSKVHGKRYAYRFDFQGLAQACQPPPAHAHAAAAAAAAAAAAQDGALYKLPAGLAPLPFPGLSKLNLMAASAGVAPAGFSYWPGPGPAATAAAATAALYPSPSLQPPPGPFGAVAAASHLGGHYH
The method, boiled down: as §1

The target of another assay is ETV5 (Homo sapiens, UniProt P41161 1-510). The method, boiled down: as §1
For a further assay, the target named is T6, SPIC (Homo sapiens, UniProt Q8N5J4 1-248).
T6 sequence: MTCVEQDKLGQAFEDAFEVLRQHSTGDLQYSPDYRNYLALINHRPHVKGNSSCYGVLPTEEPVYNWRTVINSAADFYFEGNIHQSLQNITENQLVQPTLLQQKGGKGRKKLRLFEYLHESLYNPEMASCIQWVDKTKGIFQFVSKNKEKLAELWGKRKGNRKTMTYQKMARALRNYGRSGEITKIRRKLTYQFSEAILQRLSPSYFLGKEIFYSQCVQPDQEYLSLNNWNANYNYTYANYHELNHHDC
The method, boiled down:
as §1

The target in a further assay is ELF4 (Homo sapiens, UniProt Q99607 1-663). The method, boiled down:
as §1

Another assay deals with ETV1 (Homo sapiens, UniProt P50549 1-477). The method, boiled down:
as §1

The target of a further assay is T7, ETV3L (Homo sapiens, UniProt Q6ZN32 1-361).
T7 sequence: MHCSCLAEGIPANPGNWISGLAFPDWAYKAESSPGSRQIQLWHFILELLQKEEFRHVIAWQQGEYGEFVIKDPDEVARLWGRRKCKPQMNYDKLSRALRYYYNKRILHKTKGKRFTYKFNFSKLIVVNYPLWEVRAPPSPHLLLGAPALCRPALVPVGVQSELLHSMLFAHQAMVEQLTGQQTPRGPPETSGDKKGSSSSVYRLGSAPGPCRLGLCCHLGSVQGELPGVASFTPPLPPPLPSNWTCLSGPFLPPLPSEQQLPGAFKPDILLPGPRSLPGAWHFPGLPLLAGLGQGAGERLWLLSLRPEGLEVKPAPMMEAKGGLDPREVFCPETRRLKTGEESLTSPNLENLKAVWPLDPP
The method, boiled down: as §1

The next assay deals with ETV6 (Homo sapiens, UniProt P41212 1-452). The procedure, abridged: as §1
Chain of ETV6 (P41212 whole entry): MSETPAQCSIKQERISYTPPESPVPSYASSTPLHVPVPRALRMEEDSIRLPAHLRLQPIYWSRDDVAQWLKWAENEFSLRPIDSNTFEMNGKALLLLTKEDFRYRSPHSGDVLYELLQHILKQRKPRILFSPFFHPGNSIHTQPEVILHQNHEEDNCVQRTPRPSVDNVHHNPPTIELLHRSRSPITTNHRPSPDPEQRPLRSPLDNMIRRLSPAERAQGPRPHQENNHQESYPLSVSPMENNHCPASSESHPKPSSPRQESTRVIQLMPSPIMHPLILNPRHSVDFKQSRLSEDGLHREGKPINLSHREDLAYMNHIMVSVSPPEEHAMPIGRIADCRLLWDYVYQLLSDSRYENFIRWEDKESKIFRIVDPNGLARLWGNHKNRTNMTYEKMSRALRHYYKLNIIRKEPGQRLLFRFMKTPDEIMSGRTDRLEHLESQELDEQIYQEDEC

Chain of SPIB (Q01892 whole entry): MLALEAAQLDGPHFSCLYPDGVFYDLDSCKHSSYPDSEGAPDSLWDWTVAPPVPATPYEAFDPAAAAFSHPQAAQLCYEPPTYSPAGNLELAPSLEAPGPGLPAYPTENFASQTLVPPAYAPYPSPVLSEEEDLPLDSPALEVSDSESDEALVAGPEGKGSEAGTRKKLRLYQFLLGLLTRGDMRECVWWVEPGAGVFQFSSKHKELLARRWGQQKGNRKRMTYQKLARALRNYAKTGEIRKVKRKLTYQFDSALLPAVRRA
Chain of ETV1 (P50549 whole entry): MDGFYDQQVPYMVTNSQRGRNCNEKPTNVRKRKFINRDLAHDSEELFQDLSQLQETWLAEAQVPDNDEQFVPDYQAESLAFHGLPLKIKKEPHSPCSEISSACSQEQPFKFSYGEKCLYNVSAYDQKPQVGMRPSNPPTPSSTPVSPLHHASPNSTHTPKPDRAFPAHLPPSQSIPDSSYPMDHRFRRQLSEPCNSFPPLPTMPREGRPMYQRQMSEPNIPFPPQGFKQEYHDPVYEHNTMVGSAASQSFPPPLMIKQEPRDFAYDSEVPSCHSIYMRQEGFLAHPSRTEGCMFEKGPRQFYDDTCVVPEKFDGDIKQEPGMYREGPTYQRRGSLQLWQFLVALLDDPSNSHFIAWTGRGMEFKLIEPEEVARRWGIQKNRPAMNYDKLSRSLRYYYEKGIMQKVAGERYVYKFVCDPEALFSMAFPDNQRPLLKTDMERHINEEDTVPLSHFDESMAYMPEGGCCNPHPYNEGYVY
Chain of ELF4 (Q99607 whole entry): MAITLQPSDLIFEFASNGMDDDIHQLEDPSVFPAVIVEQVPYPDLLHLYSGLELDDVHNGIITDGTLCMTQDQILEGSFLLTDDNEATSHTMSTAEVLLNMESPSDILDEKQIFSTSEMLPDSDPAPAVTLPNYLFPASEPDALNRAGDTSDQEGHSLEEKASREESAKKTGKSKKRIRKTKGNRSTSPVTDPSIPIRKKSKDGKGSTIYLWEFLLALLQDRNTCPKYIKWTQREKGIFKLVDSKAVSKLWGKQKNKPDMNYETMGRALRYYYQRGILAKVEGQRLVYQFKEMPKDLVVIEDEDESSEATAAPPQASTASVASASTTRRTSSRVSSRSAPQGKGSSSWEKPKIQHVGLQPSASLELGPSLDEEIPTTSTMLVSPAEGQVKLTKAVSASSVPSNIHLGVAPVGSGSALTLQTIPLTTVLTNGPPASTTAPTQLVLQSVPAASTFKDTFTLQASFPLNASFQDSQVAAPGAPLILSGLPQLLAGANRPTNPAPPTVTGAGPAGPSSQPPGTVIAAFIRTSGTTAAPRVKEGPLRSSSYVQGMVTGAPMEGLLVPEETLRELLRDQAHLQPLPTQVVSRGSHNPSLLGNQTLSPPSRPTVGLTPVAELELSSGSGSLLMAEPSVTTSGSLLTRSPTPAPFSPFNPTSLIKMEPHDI
Chain of ETV5 (P41161 whole entry): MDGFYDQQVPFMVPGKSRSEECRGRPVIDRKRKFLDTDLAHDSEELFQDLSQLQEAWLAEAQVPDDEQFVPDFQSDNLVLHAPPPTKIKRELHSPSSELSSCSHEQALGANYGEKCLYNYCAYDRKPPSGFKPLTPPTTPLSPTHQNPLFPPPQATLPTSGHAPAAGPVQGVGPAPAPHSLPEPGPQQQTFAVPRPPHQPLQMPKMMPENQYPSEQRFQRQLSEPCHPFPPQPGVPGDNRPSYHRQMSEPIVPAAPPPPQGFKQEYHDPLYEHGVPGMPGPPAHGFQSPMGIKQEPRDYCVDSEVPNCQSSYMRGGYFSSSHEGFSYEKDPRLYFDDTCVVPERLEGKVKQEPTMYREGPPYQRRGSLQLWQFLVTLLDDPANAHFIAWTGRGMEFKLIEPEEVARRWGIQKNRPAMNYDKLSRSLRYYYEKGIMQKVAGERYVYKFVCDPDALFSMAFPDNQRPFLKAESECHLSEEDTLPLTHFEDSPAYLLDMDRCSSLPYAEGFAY

Consider TGTGGC, for which the binding signal is 1.05 fold enrichment (6-mer frequency, TF over GST control) with FLI1; 1.03 fold enrichment (6-mer frequency, TF over GST control) in the assay with GABPA; 1.07 fold enrichment (6-mer frequency, TF over GST control) with ERG; 1.02 fold enrichment (6-mer frequency, TF over GST control) with EHF; 1.14 fold enrichment (6-mer frequency, TF over GST control) with SPI1; 1.09 fold enrichment (6-mer frequency, TF over GST control) in the assay with SPIB. Moreover, the binding signal with FEV is 1.13 fold enrichment (6-mer frequency, TF over GST control); with ETV5, 1.01 fold enrichment (6-mer frequency, TF over GST control); with SPIC, 1.14 fold enrichment (6-mer frequency, TF over GST control); with ELF4, 1.02 fold enrichment (6-mer frequency, TF over GST control); in the assay with ETV1 it was 1.05 fold enrichment (6-mer frequency, TF over GST control); with ETV3L it was 1.06 fold enrichment (6-mer frequency, TF over GST control). In addition, in the assay with ETV6, the binding signal is 1.19 fold enrichment (6-mer frequency, TF over GST control).
